Measured values as given in PubChem BioAssay AID504466 (National Center for Advancing Translational Sciences (NCATS), 2011).
Screen size: about 330,000 compounds; about 4,200 (1.3%) were called active. Not shown: some 6% with an inconclusive outcome. Shown is part of a subset that was picked to be rich in actives. A call without a number means that no potency is given here. Unmarked numbers belong to inactive results. Calls come from the whole dose curve; as a rule, active = well fitted activation curve with a large enough effect; inconclusive = small, poorly fitted or top-dose-only effect; inactive = no such curve, though single readings can be large or run the other way.

Assay: qHTS screen for small molecules that induce genotoxicity in human embryonic kidney (HEK293T) cells expressing luciferase-tagged ELG1; note: nearly all actives have a fitted effect of over 60% in size
Conditions: HEK293T ELG1-luciferase reporter, luminescence, 16 h; series mostly up to 46 µM
Summary of the method: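 After overnight (16 hr) compound treatment at 37 °C, ELG1-luciferase HEK293T cells were lysed with ONE-Glo; luminescence quantified 30 min later at room temperature.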
Potency is the fitted concentration of half-maximal effect.

Row | SMILES | Potency | activity change, positive = activation
1 | Cc1cccc(C(=O)OCC(=O)NC(C)C2CC3CCC2C3)c1O (configuration not stated) | inactive | –
2 | CC(C)(C)OC(=O)C[C@@H]1C/C=C\C[C@@H](CC(=O)N[C@H](CO)Cc2ccccc2)C(=O)NCCOC1=O | inactive | –
3 | Cc1csc(=O)n1CC(=O)Nc1ccc(S(C)(=O)=O)cc1 | inactive | –
4 | COc1cc(SC)ccc1C(=O)Nc1nc(C)cs1 | 0.058 µM (active) | –
5 | COc1ccc(CCNC(=O)COC(=O)c2ncc(Cl)c(Cl)c2Cl)cc1OC | inactive | –
6 | O=C(CCc1ccccc1)Nc1cccc(-c2nnc(-c3ccco3)o2)c1 | inactive | –
7 | COc1ccccc1NC(=O)COC(=O)CNC(=O)C1CCCCC1 | inactive | –
8 | CC(C)=C(NC(=O)c1ccccc1)C(=O)N/N=C(\C)c1ccccc1O | inactive | –
9 | Cc1cc(=O)oc2cc(NC(=O)C(C)Oc3ccccc3)ccc12 (configuration not stated) | inactive | –
10 | Cc1cccc(C)c1OCCN1CCOCC1 | inactive | –
11 | O=C(CN1C(=O)NC(Cc2c[nH]c3ccccc23)C1=O)Nc1ccccc1C(F)(F)F (configuration not stated) | inactive | –
12 | O=C(COc1ccccc1F)Nc1nc(-c2ccccn2)cs1 | inactive | –
13 | O=C(Nc1cccc(S(=O)(=O)NC2=NCCC2)c1)c1ccc(F)cc1F | inactive | –
14 | COc1cc(OC)c2c(-c3cccc(-c4cccc(N)c4)c3)cc(=O)oc2c1 | inactive | –
15 | CN(CC(=O)Nc1ccc(OC(F)F)cc1)S(=O)(=O)/C=C/c1ccccc1 | inactive | –
16 | O=C(CNC(=O)c1ccccc1F)c1ccc(Br)cc1 | 5.17 µM (active) | –
17 | Cc1ccc(/C=N/NC(=O)c2cc3ccccc3cc2O)o1 | inactive | –
18 | COc1ccc(Br)cc1CN(C)C(=O)C1CC(=O)N(C2CCCC2)C1 (configuration not stated) | inactive | –
19 | CCS(=O)(=O)Nc1cccc(-c2cc(-c3ccccc3)c3cc(C)ccc3n2)c1 | inactive | –
20 | CS(=O)(=O)N1CCC(C(=O)N2CCN(c3ccccc3)CC2)CC1 | inactive | –
21 | Clc1cccc(N=C2NN=C(c3ccc4c(c3)OCCO4)CS2)c1 | 2.31 µM (active) | –
22 | Cc1cc(C(=O)OCC(=O)N2C(C)CCCC2C)c2ccccc2n1 (configuration not stated) | inactive | –
23 | CN[C@H](C(=O)NC[C@H]1O[C@@H](n2cnc3c(N)ncnc32)[C@H](O)[C@@H]1O)[C@@H](C)OCc1ccccc1 | inactive | –
24 | Oc1ccccc1-c1cc(-c2ccc(Cl)cc2)n[nH]1 | 2.31 µM (active) | –
25 | CC(C)C(=O)Nc1cccc(C(=O)Nc2ccc3c(c2)OCO3)c1 | 6.51 µM (active) | –

Row | SMILES | Potency | activity change, positive = activation
26 | O=C(COC(=O)c1ccccn1)NNC(=O)c1ccc(Br)cc1 | inactive | –
27 | CCCCN1Cc2c(nc3cc(-c4ccccc4)[nH]n3c2=O)C1=O | inactive | –
28 | C=CCn1c(SCc2c(C)noc2C)nc2sc3c(c2c1=O)CCC(C)C3 (configuration not stated) | inactive | –
29 | CC[C@]1(C(=O)OC)[C@H]2C(=O)N(Cc3ccccc3)C(=O)[C@H]2[C@H]2CN=C(SCc3ccc(C#N)cc3)N21 | inactive | –
30 | O=C(COC(=O)/C=C/c1cccc(Cl)c1)NCc1cccs1 | inactive | –
31 | O=C(Nc1ccccc1)c1ccco1 | inactive | –
32 | CCN(CC)CCCNC(=O)COc1ccc2oc3c(c2c1)CCCC3 | inactive | –
33 | CSc1ccc(C#N)cc1NC(=O)c1cccc(Cl)c1 | inactive | –
34 | CC(C)COc1ccc(C(=O)NNC(=O)CCC(=O)c2cccs2)cc1 | inactive | –
35 | COc1ccc(-c2cc(C(=O)NCCCn3ccnc3)no2)cc1 | inactive | –
36 | O=C(NCc1ccco1)c1sc2cccc(F)c2c1Cl | 18.4 µM (active) | –
37 | CN(Cc1cccnc1)C(=O)c1cc(COc2ccc3ncccc3c2)on1 | inactive | –
38 | O=C(Cn1cnc2c(OCc3ccccc3)ncnc21)NCc1nc2ccccc2[nH]1 | inactive | –
39 | COC(=O)[C@]1(Cc2ccccc2)N[C@H](CN(C)S(=O)(=O)c2ccc(OC(F)(F)F)cc2)[C@@H]2C(=O)N(Cc3ccccc3)C(=O)[C@@H]21 | inactive | –
40 | CC(=O)c1ccc2c(c1)OCCOCCOc1ccc(C(C)=O)cc1OCCOCCO2 | inactive | –
41 | Cc1c(C(=O)Nc2ccccn2)oc2ccc(Br)cc12 | 9.2 µM (active) | –
42 | CCCOc1ccccc1-c1nc(SCCC(=O)O)n[nH]1 | inactive | –
43 | CN(c1ccc(C(=O)N2CCc3ccccc3C2)cc1)S(C)(=O)=O | inactive | –
44 | COc1ccc(-c2csc(NC(=O)COC(=O)Cc3ccc(Cl)cc3Cl)n2)cc1 | 23.1 µM (active) | –
45 | O=C(Nc1nc(-c2ccc(-c3ccccc3)cc2)cs1)c1cnccn1 | inactive | –
46 | Cc1ccc(O)c(NC(=O)c2cc(-c3ccco3)on2)c1 | 20.6 µM (active) | –
47 | CCOC(=O)N1CCN(C(=O)COc2ccc3oc4c(c3c2)CCCC4)CC1 | inactive | –
48 | O=C(Nc1nc2ccccc2s1)c1ccc2c(c1)OCO2 | 0.58 µM (active) | –
49 | Cc1ccc2[nH]c(=O)c(COC(=O)c3ccccn3)cc2c1 | inactive | –
50 | Cc1ccc(C(=O)c2c(NC(=O)c3ccccc3)sc(C)c2C)cc1 | inactive | –

Row | SMILES | Potency | activity change, positive = activation
51 | O=S(=O)(Nc1ncnc2sccc12)c1cccc(F)c1 | inactive | –
52 | Cc1cc(C(=O)COc2ccccc2Cl)c(C)n1C1CC1 | inactive | –
53 | CC1(C)C(c2cccs2)=[N+]([O-])C2(CCCCC2=O)N1O (configuration not stated) | inactive | –
54 | O=C(C[n+]1cc(Br)cc2ccccc21)c1ccc(F)cc1 | inactive | –
55 | COc1cc2ccccc2cc1C(=O)Nc1ccncc1 | 16.4 µM (active) | –
56 | c1csc(-c2cn3c(n2)SCC3)c1 | inactive | –
57 | Cc1ccc(Nc2nc(N3CCOCC3)nc(N3CCOCC3)n2)cc1Cl | – | 0.349% [at 9.26 µM]
58 | COc1ccc(C(=O)NCc2nnc(SCCOc3ccccc3)n2C)cc1 | inactive | –
59 | COC(=O)c1cc(OC)c(OC)cc1NC(=O)CSc1ccc(C)cc1 | inactive | –
60 | Nc1ncnc2c1ncn2[C@@H]1O[C@H](CNS(=O)(=O)c2ccc(-c3ccno3)s2)[C@@H](O)[C@H]1O | inactive | –
61 | CCC1C/C(=C/c2cccs2)C(=O)/C(=C/c2cccs2)C1 (configuration not stated) | inactive | –
62 | O=C(COC(=O)Cn1cnc2ccccc21)Nc1cccc2c1C(=O)c1ccccc1C2=O | inactive | –
63 | C[C@H](CO)N1C[C@H](C)[C@H](CN(C)C(=O)Nc2ccc(C(F)(F)F)cc2)Oc2c(NC(=O)c3ccncc3)cccc2C1=O | inactive | –
64 | COC(=O)c1ccc(CSc2nc3cc(Cl)ccc3o2)cc1 | inactive | –
65 | C=CC[C@@H](CC(=O)NCCO)C(=O)N[C@H](C)COC(=O)[C@@H](CC=C)CC(=O)OC(C)(C)C | inactive | –
66 | CNC(=O)c1ccc2nc(NC(C)=O)sc2c1 | 18.4 µM (active) | –
67 | CC1CCCCC1NC(=O)COc1ccc(C#N)cc1 (configuration not stated) | inactive | –
68 | Nc1ccc(-c2sc(N)nc2-c2ccccc2)cc1 | inactive | –
69 | Cc1ccc(-c2cc(C(=O)N3CCc4ccccc4C3)no2)cc1 | inactive | –
70 | CC(=NCc1ccco1)c1c(C(F)(F)F)[nH]n(-c2nc3ccccc3s2)c1=O | 2.59 µM (active) | –
71 | OC(c1nnc(-c2ccccc2)o1)c1cccs1 (configuration not stated) | inactive | –
72 | O=C(c1cnccn1)N1CCN(S(=O)(=O)c2cccc(Cl)c2)CC1 | inactive | –
73 | O=C1NC(Cc2ccc(O)cc2)c2nc3ccc(Cl)cc3c(=O)n2-c2ccccc21 (configuration not stated) | inactive | –
74 | COc1ccc(CNC(=O)C[C@H]2C[C@H](C(=O)N3CCOCC3)[C@@]3(CCC4CCCC4)c4[nH]c5ccc(Cl)cc5c4CCN3C2=O)cc1OC | inactive | –
75 | Cc1cccc(NC(=O)COc2ccccc2C)n1 | 18.4 µM (active) | –

Row | SMILES | Potency | activity change, positive = activation
76 | COc1ccccc1N(CC(=O)Nc1ccc(C)cc1Cl)S(=O)(=O)c1cccs1 | inactive | –
77 | CC(OC(=O)c1ccc([N+](=O)[O-])cc1)C(=O)NCC1CCCCC1 (configuration not stated) | inactive | –
78 | Cc1nn(C(=O)c2ccoc2C)c(N)c1-c1ccccc1 | 13 µM (active) | –
79 | CC(C)(C)OC(=O)C[C@@H]1C/C=C\C[C@H](CC(=O)N[C@@H](CO)Cc2ccccc2)C(=O)N[C@H](Cc2ccccc2)COC1=O | inactive | –
80 | O=C1c2cccc3c([N+](=O)[O-])ccc(c23)C(=O)N1CC1CCCO1 (configuration not stated) | 20.6 µM (active) | –
81 | O=C(COC(=O)COc1ccccc1F)Nc1cccc(S(=O)(=O)N2CCCCC2)c1 | inactive | –
82 | COc1ccccc1-c1nnc(NC(=O)c2ccc3ncsc3c2)o1 | inactive | –
83 | O=C(O)c1ccccc1C(=O)Nc1nc(-c2ccccc2)cs1 | inactive | –
84 | COc1ccc(-n2ncc3c(N4CCCc5ccccc54)ncnc32)cc1 | 1.16 µM (active) | –
85 | CC1(C)CC[C@@]2(C(=O)O)C(C1)C1=CCC3[C@@]4(C)CC[C@H](O)C(C)(C)C4CC[C@@]3(C)[C@]1(C)C[C@H]2O (some centres not stated) | inactive | –
86 | COc1ccccc1N(CC(=O)N/N=C(\C)c1ccccc1O)S(=O)(=O)c1ccc(C)cc1 | inactive | –
87 | CCCCCCCCC(=O)NCCOc1ccccc1 | inactive | –
88 | COc1ccc(CNC(=O)COc2ccccc2C(=O)c2cnn(-c3ccccc3)c2)cc1OC | inactive | –
89 | C[C@H]1COC(=O)[C@H](CC(=O)OC(C)(C)C)C/C=C\C[C@@H](CC(=O)N[C@H](CO)Cc2ccccc2)C(=O)N1 | inactive | –
90 | COc1ccc(C(=O)COC(=O)CN2C(=O)C3CC=CCC3C2=O)c(OC)c1 (configuration not stated) | inactive | –
91 | CCCCCCOC(=O)NCC(O)c1ccccc1 (configuration not stated) | 18.4 µM (active) | –
92 | O=C(CSc1ccc(-c2ccc(-n3cccn3)cc2)nn1)Nc1ccc([N+](=O)[O-])cc1 | 18.3 µM (active) | –
93 | COc1c(O)cc2oc(-c3ccc(O)c(O)c3)cc(=O)c2c1O | 20.6 µM (active) | –
94 | COc1cc(OC)cc(C(=O)NC(C(=O)N2CCC2)C(C)C)c1 (configuration not stated) | inactive | –
95 | Cc1c(NC(=O)C(C)OC(=O)c2ccccc2O)c(=O)n(-c2ccccc2)n1C (configuration not stated) | inactive | –
96 | O=C(c1ccc(F)cc1)n1cc(C(=S)N2CCOCC2)c2ccccc21 | inactive | –
97 | COc1cc(NC(=O)CN(C)S(=O)(=O)c2ccc3nc(C)sc3c2)cc(OC)c1 | inactive | –
